Shown are actives, neighbours in structure and some others; about 28% of the full set was active somewhere.
CYP2C19 act – activators of human cytochrome P450 2C19; P33261; 96,000 tested, under 10 active; AID 1025; recombinant CYP2C19, luciferin-H EGE luminescence; hits give high values; 0 = fully inhibited enzyme, 1 = untreated enzyme; activation factor at 5 µM;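 active = activation factor of at least 2 at 5 µM in the primary screen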
CYP2C19 inhib – inhibitors of human CYP2C19; P33261; CYP2C19 Supersomes, luciferin-H EGE luminescence, 30 min; inhibition, % at 5 µM; actives 21% (n = 96,000); AID 778;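 active = CYP2C19 inhibition above a set limit at 5 µM in the primary screen, cut at about 50% in these data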
hDAT+cocaine – changed human dopamine transporter uptake under cocaine IC80. Q01959. LLC-PK1 hDAT cells, [14C]-dopamine uptake with cocaine IC80; actives deviate in either direction. B-score at 10 µM. actives 1.3% (n = 110,000);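 active = Z score or B-score, a plate-position-corrected score, falls beyond the plate's 99.7% confidence bounds, in either direction; inactive = both scores lie inside the 99.7% bounds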
D1 mod – allosterically modulates the human D1 dopamine receptor | B-score at 10 µM | actives 5.9% (n = 58,000) | HEK293 D1, CRE-luciferase, dopamine EC30 potentiation; actives deviate in either direction;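 active = luminescence count or its row- and column-corrected plate score outside the 99.7% band of the plate's sample wells, on either side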
Target sequence (P21728 whole entry, looked up): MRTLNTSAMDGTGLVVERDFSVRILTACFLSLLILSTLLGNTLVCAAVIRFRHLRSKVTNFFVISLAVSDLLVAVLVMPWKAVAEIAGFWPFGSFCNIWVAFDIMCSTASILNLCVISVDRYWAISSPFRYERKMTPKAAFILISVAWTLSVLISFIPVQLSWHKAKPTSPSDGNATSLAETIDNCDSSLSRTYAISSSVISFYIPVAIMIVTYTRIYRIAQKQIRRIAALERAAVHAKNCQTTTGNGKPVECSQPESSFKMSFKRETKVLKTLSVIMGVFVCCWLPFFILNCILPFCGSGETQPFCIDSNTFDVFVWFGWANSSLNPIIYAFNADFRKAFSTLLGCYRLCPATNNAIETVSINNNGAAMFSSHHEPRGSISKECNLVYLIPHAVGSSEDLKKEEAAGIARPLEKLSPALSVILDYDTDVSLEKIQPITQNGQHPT
CYP2C9 inhib – human CYP2C9 inhibition; CYP2C9 Supersomes, luciferin-H conversion, luminescence; actives 20% (n = 96,000); P11712; inhibition, % at 5 µM;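 active = blocking of liver enzyme CYP2C9 beyond about 50% at 5 µM, limit read from the data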
CYP2C9 act – CYP2C9 (human) activation; recombinant CYP2C9, luciferin-H conversion, luminescence; hits give high values; factor 1 = untreated enzyme, 0 = blocked; activation factor at 5 µM; actives 1.4% (n = 96,000);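 active = activation factor of 2 or more for CYP2C9 at a 5 µM dose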
Of the large screens only hits and unclear results are named; the others gave an inactive call.

Cc1ccc(O)c(-c2cc(C(F)(F)C(F)F)[nH]n2)c1	CYP2C19 inhib 84, CYP2C9 inhib 83
CCOc1ccc(-c2noc(CCC(=O)O)n2)cc1	none (no result: D1 mod)
COC(=O)c1ccc(C(C(=O)NCc2ccccc2)N(Cc2ccco2)C(=O)c2cnccn2)cc1 (stereo not given)	none
CC(=O)Cc1nsc(NC(=O)c2cn(-c3ccccc3)nc2-c2ccc(Br)cc2)n1	none (no result: D1 mod)
O=C(N/N=C/c1ccco1)/C(=C/c1cccc([N+](=O)[O-])c1)NC(=O)c1ccccc1	CYP2C19 inhib 68.9 (no result: D1 mod)
COC(C[C@H]1O[C@@H]1C(=O)[C@H](C)OCc1ccccc1)OC	none (no result: CYP2C19 act, CYP2C19 inhib, D1 mod, CYP2C9 inhib, CYP2C9 act)
CCC(CC)C(=O)N(CCc1ccc(OC)cc1)Cc1nc2ccccc2c(=O)[nH]1	none (no result: D1 mod)
O=C(Nc1ccccc1)N(Cc1ccc2c(c1)OCO2)Cc1nc2ccccc2c(=O)[nH]1	CYP2C9 inhib 60
Cn1cc([N+](=O)[O-])c(C(=O)Nc2cc(Oc3cccnc3)cc([N+](=O)[O-])c2)n1	CYP2C19 inhib 72, CYP2C9 inhib 78 (no result: D1 mod)
CCCNS(=O)(=O)c1cccn1-c1ncc(C(F)(F)F)cc1Cl	CYP2C19 inhib 51, CYP2C9 inhib 66 (no result: D1 mod)
COc1cccc(NC(=O)N2CCOCC2)c1	none
COc1ccc(S(=O)(=O)n2nc(OC(C)=O)cc2N(C(C)=O)C(C)=O)cc1	none (no result: CYP2C19 act, CYP2C19 inhib, D1 mod, CYP2C9 inhib, CYP2C9 act)
CCc1c(O)nc(SC2CC(=O)N(c3ccccc3)C2=O)[nH]c1=O (stereo not given)	CYP2C9 inhib 67.0 (no result: D1 mod)
Cc1cc(C)n2nc(C(=O)Nc3ccc4c(c3)OCO4)cc2n1	none (no result: D1 mod)
CCn1c(SCC(=O)Nc2ccc(S(N)(=O)=O)cc2)nnc1-c1ccccc1OC	none (no result: D1 mod)
CC(=O)c1cc2c(cc1NS(=O)(=O)c1ccccc1)OCO2	CYP2C19 inhib 88, CYP2C9 act 2.8 (no result: D1 mod)
O=C(/C=C/c1ccccc1)NCCSCc1ccccc1Cl	CYP2C9 inhib 57 (no result: D1 mod)
CCOc1ccc(NC(=O)COC(=O)c2cccnc2)cc1	none
Cc1ccc(-n2nnnc2SCC(=O)N2c3ccccc3NC(=O)C2(C)C)cc1	none
COc1ccc([N+](=O)[O-])cc1/C=N/NC(=O)/C(=C\c1cccs1)NC(=O)c1ccccc1	none (no result: D1 mod)
Cc1ccc(-c2nnn(CC(=O)N(CC(=O)NCC3CCCO3)c3ccccc3)n2)o1 (stereo not given)	none
COc1ccccc1-c1nnc(SCC(=O)Nc2ccc(S(N)(=O)=O)cc2)n1C	CYP2C9 inhib 76 (no result: D1 mod)
O=C(NC1CCCCC1)c1ccc(S(=O)(=O)N2CCOCC2)cc1	none
Cc1noc(C)c1COC(=O)c1cccc(S(=O)(=O)N2CCCCCC2)c1	CYP2C19 inhib 91, CYP2C9 inhib 96
Cc1ccc(S(=O)(=O)Cn2nnnc2CN(Cc2ccco2)CC2CCCO2)cc1 (stereo not given)	CYP2C19 inhib 84.4, CYP2C9 inhib 91.2
CCCCNC(=O)C1CCN(S(=O)(=O)c2cnc[nH]2)CC1	none
CS(=O)(=O)N(CC(N)=O)Cc1ccc(Cl)cc1	none
COC(=O)c1cc(Br)c(=O)n(CCc2ccccc2)c1	CYP2C19 inhib 61.6
Cc1cc(C(=O)N2CCN(Cc3ccccc3)CC2)on1	CYP2C19 inhib 95.1 (no result: D1 mod)
CCOC(=O)C1=C(c2ccccc2)NC(SCC(=O)Nc2cccc(C)c2)=C(C#N)C1c1ccco1 (stereo not given)	CYP2C19 inhib 60, CYP2C9 inhib 92
NC(=O)CCn1nc(-c2ccc(Cl)cc2)c2ccccc2c1=O	CYP2C19 inhib 57
COc1ccc(SCc2noc(C(=O)NC(C)C)c2C(=O)O)cc1	none (no result: D1 mod)
CCC(=O)c1cn(CC(=O)NCC2CCCO2)c2ccccc12 (stereo not given)	none (no result: D1 mod)
COCCN1C=C(C(=O)OC)C(c2ccc3c(c2)OCO3)C(C(=O)OC)=C1	CYP2C19 inhib 74.4, CYP2C9 inhib 70.1
CCOC(=O)CSc1nc2ccccc2c(=O)n1C1CCCC1	none
CCN1C(=O)C(C)S/C1=N\S(=O)(=O)c1ccc(Cl)s1 (stereo not given)	CYP2C19 inhib 70
CC(=O)Nc1ccc(S(=O)(=O)N2CCN(S(=O)(=O)N3CCCCCC3)CC2)cc1	none
O=c1c2cc(Cl)ccc2nc2ccc(N3CCCC3)nn12	none (no result: CYP2C19 act, CYP2C19 inhib, hDAT+cocaine, CYP2C9 inhib, CYP2C9 act)
O=C(CN1CCN(c2ccc(F)cc2)CC1)N1CCC(Cc2ccccc2)CC1	CYP2C19 inhib 54, CYP2C9 inhib 69
CCOC(=O)C(=CNc1ccc(C)cc1C)C(=O)OCC	none (no result: D1 mod)
O=C(Cn1cnc2sc(-c3ccccc3)cc2c1=O)N1CCOCC1	none
O=C(NCc1ccccc1)C1=C[C@@H](c2coc3ccccc3c2=O)C[C@@H](OCCCCO)O1	none (no result: CYP2C19 act, CYP2C19 inhib, D1 mod, CYP2C9 inhib, CYP2C9 act)
O=C(COc1ccc(F)c(Cl)c1)c1ccc[nH]1	CYP2C19 inhib 74
O=S(=O)(/N=C(\Sc1ccccc1)c1ccccc1)c1ccc(Cl)cc1	CYP2C9 inhib 62 (no result: D1 mod)
O=c1[nH]c2ccc(Cl)cc2c(-c2ccccc2)c1N1CCN(c2ccccn2)CC1	none
Nc1cc(-c2cccc(F)c2)nn1S(=O)(=O)c1cccc2nsnc12	none (no result: CYP2C19 act, CYP2C19 inhib, CYP2C9 inhib, CYP2C9 act)
CCCC(C)C(=O)N(Cc1ccccc1)c1ccccn1 (stereo not given)	CYP2C19 inhib 67, CYP2C9 inhib 51 (no result: D1 mod)
N#Cc1cccc(C(c2nnnn2Cc2ccccc2)N2CCCC2)c1 (stereo not given)	CYP2C19 inhib 56
O=S(=O)(Nc1ccc(N2CCOCC2)cc1)c1cccs1	CYP2C19 inhib 90
CCN1CCc2c(C#N)c(NCc3ccccc3)nc(N(CC)CC)c2C1	none (no result: D1 mod)
COc1ccc(OC)c(S(=O)(=O)N2CCC(C(=O)N3CCc4ccccc4C3)CC2)c1	CYP2C19 inhib 78.0
O=S(=O)(c1ccc(S(=O)(=O)N(Cc2ccccc2)Cc2ccco2)cc1)N1CCCC1	none (no result: CYP2C19 act, CYP2C19 inhib, D1 mod, CYP2C9 inhib, CYP2C9 act)
FC(F)Sc1ccc(N=C2NN=C(c3ccc4c(c3)OCCO4)CS2)cc1	none (no result: D1 mod)
O=C1CC(c2ccccc2)C(C(=O)Nc2ccccc2F)N1 (stereo not given)	none (no result: CYP2C19 act, CYP2C19 inhib, hDAT+cocaine, CYP2C9 inhib, CYP2C9 act)
Cc1ccc(CNC(=O)C2CCCN(S(=O)(=O)c3cnc[nH]3)C2)cc1 (stereo not given)	CYP2C19 inhib 96, CYP2C9 inhib 67
Nc1ncnc2nc(SCCN3CCCCC3)[nH]c12	none (no result: hDAT+cocaine)
CCCNC(=S)Nc1ccc2nc(-c3ccccn3)c(-c3ccccn3)nc2c1	none (no result: hDAT+cocaine, D1 mod)
Cc1ccccc1N1OC2C(=O)N(c3ccc(F)cc3)C(=O)C2C1c1ccccn1 (stereo not given)	none

Assay outcomes from PubChem.
